Shiga toxin inh = A qHTS for Small Molecule Inhibitors of Shiga Toxin | Vero cells, Shiga toxin protein synthesis inhibition reporter | inhibition, % at 38.7 µM | actives 9.2% (n = 290,000); in the data active = inhibition mostly above about 28%, no sharp cut-off; inactive = mostly below about 43%; also: 0% is about no effect
FBPA Giardia inh = qHTS Assay for Inhibitors of Fructose-1,6-bisphosphate Aldolase from Giardia Lamblia; actives 0.71% (n = 290,000); AID 2451, 2010; A8B2U2; purified Giardia FBPA; Potency, µM (top dose mostly 59.6 µM), for inactives: at the highest dose activity, negative = inhibition, actives largely listed as inhibitors; also: potency is read from the fitted curve at half-maximal effect; % is scaled to controls: 0 for no effect and ±100 for the full control effect; nearly all actives have a fitted effect of over 55% in size
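40 nM FBPA preincubated 10 min at RT with compound (up to 57.5 uM final), then substrate plus GAPDH/TPI/NAD/arsenate coupling and diaphorase/resazurin added. Fluorescence read after 20 min at RT, 525/598 nm.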
TbPYK inhibitor = qHTS of Trypanosoma Brucei Inhibitors | pyruvate kinase (Trypanosoma brucei), Q57TT1 | TbPYK enzyme, Kinase-Glo Plus ATP luminescence, 45 min | Potency, µM (top dose mostly 76.8 µM), for the others: at the top dose activity, negative = inhibition, hits mostly inhibitors | actives 0.12% (n = 410,000); also: potency is read from the fitted curve at half-maximal effect; % is scaled to controls: 0 for no effect and ±100 for the full control effect; nearly all actives have a fitted effect of over 50% in size
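Readout: single end-point luminescence (Kinase-Glo Plus, 10 min). Reaction conditions were TbPYK/substrate plus 130 uM ADP, 45 min at RT, pH 7.2 TEA buffer. No-enzyme wells served as controls, and data were normalized before concentration-response fitting.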
LmPK inhibitor = qHTS Assay for Inhibitors of Leishmania Mexicana Pyruvate Kinase (LmPK); Potency, µM (highest dose often 57.5 µM), without a hit: at the highest dose activity change, negative = inhibition, usual class: inhibitors; AID 1721, 2009; Q27686; purified LmPK, Kinase-Glo ATP luminescence, 1 h; actives 0.37% (n = 290,000); also: potency is read from the fitted curve at half-maximal effect; % is scaled to controls: 0 for no effect and ±100 for the full control effect
Target sequence (Q27686 whole entry, looked up): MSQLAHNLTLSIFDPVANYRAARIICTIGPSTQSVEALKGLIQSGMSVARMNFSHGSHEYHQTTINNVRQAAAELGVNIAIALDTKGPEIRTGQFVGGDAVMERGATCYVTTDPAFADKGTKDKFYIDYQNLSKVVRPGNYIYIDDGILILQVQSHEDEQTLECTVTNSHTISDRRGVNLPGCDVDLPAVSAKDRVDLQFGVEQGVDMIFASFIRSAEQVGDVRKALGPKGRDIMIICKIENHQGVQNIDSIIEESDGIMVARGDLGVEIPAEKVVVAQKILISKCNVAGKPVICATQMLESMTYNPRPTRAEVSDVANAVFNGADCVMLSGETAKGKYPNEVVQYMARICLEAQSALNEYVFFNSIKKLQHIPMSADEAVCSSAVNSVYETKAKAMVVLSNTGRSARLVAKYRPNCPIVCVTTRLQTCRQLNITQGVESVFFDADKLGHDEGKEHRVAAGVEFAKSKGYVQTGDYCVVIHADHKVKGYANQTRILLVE
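qHTS format; LmPK 0.1 nM; substrates PEP 0.5 mM and ADP 0.1 mM. One-hour room-temperature incubation, then coupled luciferase luminescence; 0.5 nM enzyme wells mark activation.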
Sm TGR inh = qHTS Assay for the Inhibitors of Schistosoma Mansoni Peroxiredoxins. Schistosoma mansoni thioredoxin glutathione reductase (TGR), Q962Y6. purified TGR, DTNB reduction, TNB absorbance 405 nm. Potency, µM (titrated, usually from 114 µM), without a hit: top-dose activity change, negative = inhibition, actives largely listed as inhibitors. actives 3% (n = 360,000). AID 485364, 2010; also: potency is read from the fitted curve at half-maximal effect; % is scaled to controls: 0 for no effect and ±100 for the full control effect; nearly all actives have a fitted effect of over 60% in size
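First, TGR (20 nM dispensed) and NADPH were mixed with compound. Second, a 15 min room-temperature incubation followed. Third, further NADPH and then DTNB were added to start the reaction. Finally, TNB absorbance was monitored kinetically.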
CHX counter = Cycloheximide Counterscreen for Small Molecule Inhibitors of Shiga Toxin; cell reporter, cycloheximide protein synthesis inhibition counterscreen; max response, %; actives 12% (n = 300,000); AID 2314, 2010; in the data active = max response mostly above about 13%, no sharp cut-off; inactive = mostly below about 14%; also: read at 38.3 µM for the half of the compounds with a filed dose; 0% is about no effect
* = called active by the depositor; ? = inconclusive; · = no result given; + = active, no number; ! = not active in a repeat; [ ] = another dose, or the depositor's remark. This excerpt belongs to a sample that is enriched for hits. Unless noted, calls follow the shape of the dose curve; as a rule, active = well fitted curve in the direction sought with a large enough effect; inconclusive = small, poorly fitted or top-dose-only effect, or another doubt; inactive = no such curve, though single readings can be large; an effect the other way counts as inactive or inconclusive.

SMILES	Shiga toxin inh	FBPA Giardia inh	TbPYK inhibitor	LmPK inhibitor	Sm TGR inh	CHX counter
CCCCCc1nnc(NC(=O)C2COc3ccccc3O2)s1 (stereo not drawn)	39*	14%	-13%	-2%	8%	30*
CCOCCCNC(=O)C1(O)c2ccccc2NC(=O)N1c1ccc(Cl)cc1 (stereo not drawn)	65	17%	-3%	-1%	-1%	11
O=C(CNS(=O)(=O)c1ccc(Cl)cc1)NC1CCCCC1	·	·	-14%	·	-1%	·
COC(=O)c1ccccc1NC(=S)NC(=O)C1CC1	-15	1%	-3%	9%	-27%	5
O=C(CCc1c[nH]c2ccccc12)NCc1ccc2c(c1)OCO2	-11	6%	-1%	14%	8%	2
COc1ccc(C2=CC(=O)C=CC2=O)cc1	-2	16µM*	·	2.5µM*	0.89µM*	9.3*
O=C(Nc1nccs1)c1cc2c(s1)-c1ccccc1OC2	71*	4%	0%	8%	-1%	21*
Cc1ccc(S(=O)(=O)c2cn(Cc3ccccc3)c3cc(N4CCOCC4)c(F)cc3c2=O)cc1	·	·	1%	·	1%	·
O=c1oc2c(CN3CCCCC3)c(O)ccc2cc1-c1nc2ccccc2[nH]1	13	-15%	-4%	5%	-2%	12*
CN(C)c1ccc(C(=S)Nc2ccccc2)cc1	128*	1%	9%	-2%	-2%	89*
COc1ccc(C(C)=O)cc1Cn1nnc(-c2ccccc2Br)n1	3	-6%	0%	4%	-28%	1
Clc1ccc(-n2nnc(-c3cccnc3)n2)cc1Cl	41*	9%	10%	-1%	2%	41*
COc1ccc(Cl)cc1N1C(=O)CN(Cc2cc(OC)c(OC)c(OC)c2)C1=S	-12	-4%	-21%	17%	-5%	-3
Cc1occc1C(=O)N/N=C/c1cccnc1	75*	0%	-4%	?	-13%	25*
COC(=O)c1sc(NC(=O)c2c(C)noc2C)nc1C	8	·	3%	-10%	0%	2
Cc1nc2scc(-c3ccccc3)c2c(=O)n1N=C1C=CC(=O)C=C1	49*	-1%	4µM*	-21%	-5%	25*
CC1=C/C(=N\OS(=O)(=O)c2ccccc2)C(C)=CC1=O	18	7.9µM*	4%	-4%	45µM*	8.3*
CCn1c(SCC(=O)Nc2ccccc2)nc2c(c1=O)SCC2	·	·	-1%	·	·	·
Cc1ccc(S(=O)(=O)Nc2nc(-c3ccccc3)cs2)cc1	-9	-7%	-5%	4%	-22%	-1
CCCC[C@@H]1C[C@H]1C(NC(=O)c1cccs1)c1ccc(C(F)(F)F)cc1 (stereo partly drawn)	·	-2%	·	·	·	·
N#Cc1c(NCCN)nc(-c2ccco2)c2c1CCCC2	18	3%	-1%	2%	8%	-2
COc1ccc(NC(=O)Nc2ccncc2)c(OC)c1	-15	0%	-4%	-1%	-3%	-3
N#CC(C#N)=Cc1ccc(O)c(O)c1	·	14µM*!	-3%	·	1.4µM*	·
COc1ccc(CCN2C(=O)c3oc4cc(C)cc(C)c4c(=O)c3C2c2ccc(F)cc2)cc1OC (stereo not drawn)	·	·	4%	·	0%	·
COc1ccc(S(=O)(=O)NCCS(=O)(=O)N2CCN(c3ccccc3)CC2)cc1OC	·	·	3%	·	0%	·
SMILES	Shiga toxin inh	FBPA Giardia inh	TbPYK inhibitor	LmPK inhibitor	Sm TGR inh	CHX counter
O=C(NC1(C(F)(F)F)C(=O)Nc2c1c(=O)[nH]c(=O)n2CCc1ccccc1)c1ccc(Cl)cc1Cl (stereo not drawn)	·	·	-1%	·	-3%	·
Cc1ccccc1NC(=O)Nc1cnccn1	74	5%	-2%	1%	5%	9
CSCc1ccc(C(=O)NCc2ccc(C)cc2)cc1	+	7%	0%	2%	-3%	21*
COc1ccc2c(C)cc(SCC(=O)Nc3nsc(-c4ccccc4C)n3)nc2c1	·	·	1%	·	2%	·
CCCN(C(=O)/C=C/c1ccc(S(=O)(=O)N(CC)CC)cc1)C1CCS(=O)(=O)C1 (stereo not drawn)	·	·	-5%	·	·	·
COC(=O)c1c(-c2ccccc2)csc1NC(=O)c1c(-c2ccccc2)noc1C	11	0%	1%	4%	3%	2
CCN(CC)C(=O)Nc1ccc(C(=O)OC)cc1	13	6%	-7%	1%	-5%	16*
COC(=O)CNC(=O)C1(C)C=CC2(CCCCC2)N1C(C)=O (stereo not drawn)	·	-20%	·	·	·	·
O=[S@]1Oc2ccccc2-c2ccccc21	·	·	0%	·	·	·
Cc1ccc(OCC(=O)N(Cc2ccco2)Cc2ccc(C)o2)cc1	·	·	-2%	·	-7%	·
Cc1cccc(-c2noc(CCCC(=O)NCC3CCCO3)n2)c1 (stereo not drawn)	28	4%	-1%	0%	-5%	-2
O=c1oc(-c2ccccc2F)nc2scc(-c3ccccc3)c12	32*	-1%	0%	2%	11%	21*
c1ccc(Nc2nc(-c3ccccc3)ns2)cc1	82*	7%	5%	6%	2%	52*
S=C(NCCc1ccccn1)Nc1ccc(Cl)cc1	48*	2%	-8%	0%	-7%	39*
O=C(Oc1ccc([N+](=O)[O-])cc1)c1cccnc1	7	0%	-11%	3%	-31%	-6
N#C/C(=N\Nc1ccc([N+](=O)[O-])cc1)C(N)=S	88*	?	-27%	?	-12%	41*
COc1ccc(C(=O)/C(=C/N(C)C)S(=O)(=O)c2ccccc2)cc1	61*	6%	3%	-6%	-32%	27*
O=C1C(Cl)=C(Nc2ccc3cn[nH]c3c2)C(=O)c2ccccc21	-12	?	-23%	?	0.32µM*	-13
COc1ccc(/C=C2\SC(=S)N(CCC(=O)NCCCN3CCOCC3)C2=O)cc1	28	11%	-8%	3%	-4%	13*
Cc1ccc(SC[C@H](Cc2ccccc2)N2CCN(C)CCC2=O)cc1	9	-2%	0%	8%	40µM*	9
O=C1CSC(=S)N1N=C1CCCCCC1	17	?	-6%	0%	-26%	14*
CCOc1ccc2nc(SCC(=O)N(C)C)[nH]c2c1	74*	-1%	1%	13%	0%	71*
COc1ccc(C(=O)/C=C/C(=O)N(CC(=O)NC2CCCCC2)Cc2ccccc2OC)c(O)c1	25	7%	-13%	-2%	1µM*	4
